Results: PMC12136788
Positions count from the first letter of the chain named. In all, about 24,000 sequences were measured (“enrichment r”: median about 0.99, highest 2% from about 3.7 on). For the sample, the highest values were picked, then their nearest neighbours and some sequences at random.

T1: UNK ZnF1-3 (human, UniProt Q9C0B0 31-174)
T1 sequence: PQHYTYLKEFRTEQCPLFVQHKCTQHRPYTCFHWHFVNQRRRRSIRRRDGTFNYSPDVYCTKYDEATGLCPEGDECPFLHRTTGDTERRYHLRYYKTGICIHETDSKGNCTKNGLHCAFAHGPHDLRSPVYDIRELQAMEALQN

B1: chr10:33190432:33190433:-_ENSG00000150093_ENST00000302278|hu_mus|hu_hu_hu_mus_True|68_98 (ssRNA)
RNA: GGGAGUUCUACAGUCCGACGAUCUACAUUUUCCAAACCUGCACAUGAAUAAAACCCUGGCCACAGAGCCCUAAAGCUACCCUACUGUGACUAAGAUGCUGCUGCUGUGAGCUUGGUGUUGCAAAAUCCGCCUGAGUAGGAUUCCAACAGAGGAUUGAGCAUCA
B2: chr6:35837335:35837336:-_ENSG00000096063_ENST00000361690|hu_mus|FALSE|FALSE (ssRNA)
RNA: GGGAGUUCUACAGUCCGACGAUCGGGCUCCUGCUCAUCCCCAGAAGGUGUAUCUGCCCGAAUGCUCUCCUCCAGCUGGGUGAUGUCCUGUCGGGUGAGUGACUGCUCUGCAGAGGAUUGGCACACCAUGGUCUCAGAGGCCGUCAACAGAGGAUUGAGCAUCA
B3: chr2:126475859:126475860:-_ENSMUSG00000027361_ENSMUST00000110424|mus_mus|FALSE|FALSE (ssRNA)
RNA: GGGAGUUCUACAGUCCGACGAUCAGUUUCUGAAGAAUUGGACAAUGGGGCAGAAGCUUCAGCUAAGGCAGCUAACGUAGCUAAUACUGACGUAGAGGAGUUUCCAAACUGAACAGCAGAUACUCCUGUUUCAUCUGUGAGGUUCAACAGAGGAUUGAGCAUCA
B4: chr17:25041749:25041750:-_ENSMUSG00000024163_ENSMUST00000117509|mus_hu|FALSE|FALSE (ssRNA)
RNA: GGGAGUUCUACAGUCCGACGAUCCGAGGGAUAGGGGCGCUUGGCCGGAGGGGGGCUGGAGGAAGAGCUGAAGAGGCGGCUGAAGAACUGCCAGAUGGUCGACUUCUUCUUCUCCUGGACGGAUGGGUGCUCUCGGGACGCUCUCAACAGAGGAUUGAGCAUCA
B5: chr17:60770872:60770873:+_ENSG00000011028_ENST00000303375|hu_hu|hu_hu_hu_mus_True|48_88 (ssRNA)
RNA: GGGAGUUCUACAGUCCGACGAUCUCUUUAAAAAAAAAAAAAAAAAGUUUAAAAACAAUAGCACAUUUCGAGAAUCAAGAACUACAAAGAAAGGGCCGCUUUGAGUUUUUGUUCACAUCGUCCUGCACUGGGACACGGGGACUGCAACAGAGGAUUGAGCAUCA
B6: chr17:60770872:60770873:+_ENSG00000011028_ENST00000303375|hu_mus|FALSE|FALSE (ssRNA)
RNA: B5 RNA with U47A, U48C, U49A, A52C, C55U, A87U, G88A, A89G, A91G, G94U
B7: chr17:60770872:60770873:+_ENSG00000011028_ENST00000303375|hu_hu|hu_hu_hu_mus_True|48_48 (ssRNA)
RNA: B5 RNA with U47A, U48C, U49A, A52C, C55U
B8: chr17:60770872:60770873:+_ENSG00000011028_ENST00000303375|hu_hu|hu_hu_hu_mus_True|18_58 (ssRNA)
RNA: GGGAGUUCUACAGUCCGACGAUCUCUUUAAAAAAAAAAAAAAAAAGACAAACAAUAAUAGCACAUUUCGAGAAUCAUCAACUACAGUAGAGGGUCCGCUUUGAGUUUUUGUUCACAACAUUGUCCCCUGGGACACGGGGACUGCAACAGAGGAUUGAGCAUCA
B9: chr17:60770872:60770873:+_ENSG00000011028_ENST00000303375|hu_hu|hu_hu_hu_mus_True|88_88 (ssRNA)
RNA: B5 RNA with A87U, G88A, A89G, A91G, G94U
B10: chr17:60770872:60770873:+_ENSG00000011028_ENST00000303375|hu_hu|hu_hu_hu_mus_True|18_18 (ssRNA)
RNA: B8 RNA with U77A, C78G, G86A
B11: chr17:60770872:60770873:+_ENSG00000011028_ENST00000303375|hu_hu|hu_hu_hu_mus_True|18_88 (ssRNA)
RNA: B8 RNA with A47U, C48U, A49U, C52A, U55C, U77A, C78G, G86A
B12: chr17:60770872:60770873:+_ENSG00000011028_ENST00000303375|hu_hu|hu_hu_hu_mus_True|1_8 (ssRNA)
RNA: GGGAGUUCUACAGUCCGACGAUCUCUUUAAAAAAAAAAAAAAAAAGACAAACAAUAAUAGCACAUUUCGAGAAUCAAGAACUACAAUAGAGGGUCCGCUUUGAGUUUUUGUUCACAUCGUCCUGCAACGCUGUCGCACCAGGACAACAGAGGAUUGAGCAUCA
B13: chr17:60770872:60770873:+_ENSG00000011028_ENST00000303375|hu_hu|hu_hu_hu_mus_True|18_48 (ssRNA)
RNA: B8 RNA with U77A, C78G, G86A, U87A, A88G, G89A, G91A, U94G
B14: chr17:60770872:60770873:+_ENSG00000011028_ENST00000303375|hu_hu|hu_hu_hu_mus_True|1_1 (ssRNA)
RNA: B12 RNA with A127C, C128U, C130G, U131G, G132A, U133C, C134A, G135C, C136G
B15: chr17:60770872:60770873:+_ENSG00000011028_ENST00000303375|hu_hu|hu_hu_hu_mus_True|48_58 (ssRNA)
RNA: B5 RNA with U47A, U48C, U49A, A52C, C55U, A77U, G78C, A86G
B16: chr13:100200933:100200934:-_ENSMUSG00000052727_ENSMUST00000064762|mus_hu|FALSE|FALSE (ssRNA)
RNA: GGGAGUUCUACAGUCCGACGAUCAGAGGUGAGUGAGGCAUAUAAGGACAUAUCUCUGGGAGGAGCAACAUCGGAUAGAGUAUCUUCUUGGAGAGGAGAAGCGAUCUGAGAAGGGGUAUGAGCAGAAGAGGUGGACGGGGAGGCCAACAGAGGAUUGAGCAUCA
B17: chr14:21343058:21343059:-_ENSMUSG00000021816_ENSMUST00000161445|perfect_dup|FALSE|FALSE (ssRNA)
RNA: GGGAGUUCUACAGUCCGACGAUCUGUAGUUUGACUUUUUCUGUACAUUCUAUAGCCUGCAUCUUGAGCUUCAUGAGCUCUAAUAAUCGAUAACAAAUUAUUGUUUUGCAAAAAUUCACACACUGCUGGAUAGUUAUAAAAAUACAACAGAGGAUUGAGCAUCA
B18: chr2:216981417:216981418:+_ENSG00000079246_ENST00000392132|hu_hu|hu_hu_hu_mus_True|58_68 (ssRNA)
RNA: GGGAGUUCUACAGUCCGACGAUCCUGAUACUGGUCCUUGCCAGCAAGGGCAUUAUCAGUGCCAUCUGUACCAAACAGGACUAAAGCAAUCUCAUCUUUGCUCUCCGAAAAUACCUGUCGUUGGACAAACAUAGUCAUCACUUUCAACAGAGGAUUGAGCAUCA
B19: chr6:40197388:40197389:+_ENSMUSG00000057716_ENSMUST00000061740|mus_mus|mus_mus_mus_hu_False|68_108 (ssRNA)
RNA: GGGAGUUCUACAGUCCGACGAUCGAGUUGUCAGUUUGGAUUUAUUCCACCUCUGUUUGGGUGCUAGUAAGAUAGAUUGUUAUUUUGGGAUUCAUGGCCUUGAAUAUCAAGAGGGAAAGGAAGAGGAUGGAAAGAGUCAAGAGUCAACAGAGGAUUGAGCAUCA
B20: 33360611_33360731_3434_3pUTR_ENSMUSG00000024378_ENSMUST00000025236|mouse|control|control (ssRNA)
RNA: GGGAGUUCUACAGUCCGACGAUCCUAUGGACUGCUAUAAGCCCUUCCCCCAGCCCCAGGUACUUUUGCAAGAGCAGAGAACGCUCUUUCACUACCAUCACCUCCCAGCCUCUGCUGGGAUACUCUGAGUUACACGUAUGGCUUCAACAGAGGAUUGAGCAUCA
B21: chr7:7679991:7679992:-_ENSG00000106399_ENST00000396682|hu_hu|hu_hu_hu_mus_False|8_8 (ssRNA)
RNA: GGGAGUUCUACAGUCCGACGAUCUGGGAUGAAUCUUUUCCAGCUUCCCCACGAAGCACACGGGCCGGUCGAUAUACUGUGGUAACAUGCUGGCGUUGACGCGCGCUUUGGGGAGCUGCAUUAUGUCCACCAUGAUUCUGCCGCCAACAGAGGAUUGAGCAUCA
B22: 142153747_142154939_927_CDS_ENSG00000109445_ENST00000262990|human|control|control (ssRNA)
RNA: GGGAGUUCUACAGUCCGACGAUCAUAAGCAUCAUACCCAGAAGCUCCAUCUCCCUCUUCACCUCCAGUCUGCCUGCCAAAUUUCAGGGAGCGUGUUGACAUGCUAAGGUCCUUAGUCUCCUGAGUUUCAUGCCCACAUUUAGGCAACAGAGGAUUGAGCAUCA

Target: T1, UNK ZnF1-3
Assay: nsRBNS (natural sequence RNA bind-n-seq); RBNS binding buffer (assumed for nsRBNS): 25 mM Tris pH 7.5, 150 mM KCl, 3 mM MgCl2, 0.01% Triton X-100, 500 ug/ml BSA, 20 U/ml SUPERase-In, 4 C; UNK is unkempt and MSI1 is Musashi-1; names of the RNAs are library labels; protein concentration not given here; high values mean tight binding

| Binder | binding signal |
| --- | --- |
| B1 | 0.909 enrichment R |
| B2 | 3.58 enrichment R |
| B3 | 1.31 enrichment R |
| B4 | 1.43 enrichment R |
| B5 | 3.6 enrichment R |
| B6 | 4.24 enrichment R |
| B7 | 3.87 enrichment R |
| B8 | 3.65 enrichment R |
| B9 | 4.21 enrichment R |
| B10 | 4.15 enrichment R |
| B11 | 3.34 enrichment R |
| B12 | 3.63 enrichment R |
| B13 | 3.63 enrichment R |
| B14 | 3.11 enrichment R |
| B15 | 3.59 enrichment R |
| B16 | 3.67 enrichment R |
| B17 | 1.03 enrichment R |
| B18 | 0.678 enrichment R |
| B19 | 2.09 enrichment R |
| B20 | 0.77 enrichment R |
| B21 | 0.487 enrichment R |
| B22 | 1.39 enrichment R |
